SMILES strings stand for the structures. Several values for one entry are separate records, joined by “and”; a condition that tells them apart may be missing. Equal entries are not always repeated. This is part of a sample that, as a whole, favours compounds with a hit. Of some 83,000 tested, about 20% had one in any assay.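 96-well plates, one dose, 48 hours. Percent growth reported; active if below 10.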 More than one record can exist for a structure, and the calls need not agree. Activity calls are given as the source filed them.

The assay deals with UACC-62 melanoma. As to the kind of experiment: NCI-60 one-dose screen, 48 h (100 = growth as untreated, 0 = no growth, -100 = all killed). Conditions: 10 µM unless noted.
`Oc1ccc2ccccc2c1N=Nc1ccccn1`: the growth was 29.8% (inactive).
For `OC(c1cc(-c2ccc(C(F)(F)F)cc2)nc(C(F)(F)F)c1)C1CCCCN1` (stereo unspecified), the growth was 0.644% (active) and -95.1% (active) and 69.5% (inactive).
Under `C/C(=N/NC(N)=S)c1ccc(C)cc1` stands 103% (inactive); under `O=C1CSC(=S)N1Cc1cccnc1`, 87.6% (inactive).
Under `C=C1C(=O)OC2CC3(C)CCCC(C)C3=CC12` (stereo unspecified) stands -100% [100 µM] (active) and -93.9% [100 µM] (active).
Under `O=C(c1ccccc1)C(Br)[N+](=O)[O-]` (stereo unspecified) stands 89.8% (inactive).
With `CC(/C=N/NC(N)=S)Cc1ccc(C(C)C)cc1` (stereo unspecified), the growth is 54.5% (inactive).
Under `Nc1cc(-c2ccccc2)ccc1O` stands 88% (inactive); under `Oc1c(C(Nc2ccccc2)c2ccccc2)ccc2cccnc12` (stereo unspecified), 31.4% (inactive).
Under `C=C(CO)C(=O)OC1CC(=C)C2CC(O)C(C)C2C2OC(=O)C(=C)C12` (stereo unspecified) stands 60.1% [100 µM] (inactive) and -100% [100 µM] (active); under `O=C(Cc1nc2cc(Cl)c(Cl)cc2nc1CC(=O)c1cccnc1)c1cccnc1`, 71.4% (inactive); under `COc1cccc2c1C(=O)c1c(O)c3c(c(O)c1C2=O)C[C@@](O)(C(=O)CO)C[C@@H]3OC1CC(OC(C)=O)C(OC(C)=O)C(C)O1` (stereo partly specified), -87.8% (active).
For `O=[N+]([O-])c1ccc([I+]c2ccccc2)cc1`, the growth is -17.6% (active).
As for `C=CCO/N=C/c1cc(NC(=S)c2ccoc2C)ccc1Cl`, the figure is -98.8% [100 µM] (active) and -100% [100 µM] (active); as for `O=C1C=CC(=O)N1c1ccccc1`, 93.2% (inactive).
Turning to `O=[N+]([O-])CC(O)c1ccccc1` (stereo unspecified), the growth is 99.1% (inactive).
With `CCCCCCCCCCCCNCCCc1ccccc1`, the growth was 57.2% (inactive).
As for `CCOC(=O)C1C(C(C)C)C2(C#N)C(=N)OC1(C)C2(C#N)C#N` (stereo unspecified), the figure is -51.6% [100 µM] (active) and -86.9% [100 µM] (active).
Under `CN=C(N)N/N=C(\C)c1ccc2c(c1)Cc1ccccc1-2` stands -80.2% (active); under `CCN(CC)CCNc1ccc([N+](=O)[O-])c2sc3ccccc3c(=O)c12`, 35.7% (inactive); under `O/N=C1\c2ccccc2-c2ccc(F)cc21`, 93.8% (inactive).
Under `COc1cc(NC(=O)C2=C(C)NC(C)=C(C(=O)Nc3cc(OC)c(Cl)cc3OC)C2c2cccc([N+](=O)[O-])c2)c(OC)cc1Cl` stands 27.6% (inactive).
Consider `CCN(CC)CCNC(Cc1ccccc1)c1ccc(OCc2ccccc2)cc1` (stereo unspecified), for which the growth was -50.8% (active).
Under `c1ccc(C2NCCNC2c2ccccc2)cc1` (stereo unspecified) stands 102% (inactive); under `COC(=O)Nc1nc2ccc(C3(c4ccc(F)cc4)OCCO3)cc2[nH]1`, 53.3% (inactive).
Under `O=C(O)c1ccc2c(c1)C(=O)c1ccccc1C2=O` stands 94.9% (inactive).
Under `C=C(C(N)=O)C(N)C(=O)O` (stereo unspecified) stands 114% (inactive); under `CCC[CH2][Sn]1([CH2]CCC)[O]C2C(CO)OC(n3ccc(N)nc3=O)C2[O]1` (stereo unspecified), -89% (active).
`COc1cc2c(c(OC)c1OC)-c1ccc(NCc3ccccc3)c(=O)cc1[C@@H](NC(C)=O)CC2`: the growth was 24.9% (inactive).
Under `CCN1CCCC(Nc2cc(C)nc(/N=C(/N)Nc3ccc(Cl)c(Cl)c3)n2)C1` (stereo unspecified) stands -80.7% (active).
Under `CN=C(N)N/N=C(\c1ccccc1)c1ccc(Br)cc1` stands 33.8% (inactive); under `O=C(NOC(=O)c1ccccc1)c1ccccc1`, 109% (inactive).
As for `O=[n+]1c2ccccc2n([O-])c2cc(Cl)ccc21`, the figure is 81% (inactive).
With `C(=N\Nc1ccc2ccccc2n1)/c1ccccn1`, the growth is -14.4% (active).
Take `O=C(CCl)N1c2ccccc2Sc2c1ccc1ccccc21`: the growth was 78% (inactive).
As for `CC(C)c1ccc(Nc2n[nH]c(=S)s2)cc1`, the figure is 99% (inactive).

Values taken from PubChem BioAssay (NCI).
